# Source: PubChem BioAssay
# The list is not random: actives were taken first. Their share in the collection is about 3.9%.
# HT1080 IDH1KD tx: qHTS for induction of synthetic lethality in tumor cells producing 2HG: qHTS for the HT-1080-IDH1KD cell line; HT-1080 IDH1 knockdown viability, ATP luminescence, 48 h; Potency, µM (titrated, usually from 46.1 µM), inactives show at the highest dose activity, negative = toxicity, hits mostly cytotoxic; 2% of 360,000 active;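 also: 0% = DMSO wells and -100% = cell-free medium wells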
#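 CellTiter-Glo luminescence after 48 h compound exposure at 37 degrees C of IDH1-knockdown HT-1080 cells in 5% FBS RPMI. %Activity scaled between DMSO wells and cell-free media wells, with curves fitted and assigned curve classes.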
# ATXN2 expr inh: Primary qHTS for Inhibitors of ATXN expression | 0.72% of 360,000 active | HEK-293 ATXN2-luciferase reporter, luminescence, 24 h | AID 1745845, 2022 | Potency, µM (highest dose often 57 µM), without a hit: top-dose activity change, negative = inhibition, usual class: inhibitors; also: % is scaled to controls: 0 for no effect and ±100 for the full control effect; nearly all actives have a fitted effect of over 55% in size
#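 ATXN2-luciferase reporter cells (luciferase flanked by upstream and downstream ATXN2 gene portions) were treated 24 h at 37 °C with compounds at up to 57 uM. SteadyGlo luminescence gave expression; GF-AFC fluorescence gave viability.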
# HT1080-NT tox: qHTS for induction of synthetic lethality in tumor cells producing 2HG: qHTS for the HT-1080-NT fibrosarcoma cell line; HT-1080-NT fibrosarcoma viability, CellTiter-Glo ATP luminescence, 48 h; 1.6% of 360,000 active; Potency, µM (doses to about 46.1 µM), for inactives: top-dose activity, negative = less viability, hits mostly cytotoxic;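 also: NT is the 2HG producing partner of a matched IDH1 knockdown line; 0% = DMSO-treated cells and -100% = media-only wells without cells; nearly all actives have a fitted effect of over 55% in size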
#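 750 cells/well, RPMI + 5% FBS; 2 h settle, compound pin-transfer, 48 h at 37 degrees C. CellTiter-Glo 10 min RT, luminescence. Normalized to DMSO and media-only wells.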
# TGFb SMAD3 inh: qHTS for Inhibitors of TGF-b | HepG2 CAGA-GFP TGF-b/SMAD3 reporter, GFP fluorescence, 18 h; TGF-beta stimulated, 500 pg/mL final | Potency, µM (titrated, usually from 46.1 µM), for inactives: at the highest dose activity, negative = inhibition, hits mostly inhibitors | 1.2% of 410,000 active | AID 588855, 2011; also: % is scaled to controls: 0 for no effect and ±100 for the full control effect; nearly all actives have a fitted effect of over 65% in size
#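 HEPG2 CAGA-GFP, 1000 cells/well; 2 h settle, 37 C; cpd via pin tool; TGF-b 500 pg/mL final; 18 h, 37 C; GFP imaging ex488/em500-530; %Activity normalised to -TGF-b and +DMSO controls; CRC fit, curve class.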
# HepG2 tox-1: qHTS for Inhibitors of TGF-b: Cytotox Counterscreen; Potency, µM (top dose mostly 46.1 µM), for the others: at the highest dose activity change, negative = cytotoxicity, hits mostly cytotoxic; HepG2 CAGA-GFP viability, ATP luminescence, 18 h; 0.76% of 410,000 active; AID 588856, 2011
#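 HepG2 CAGA-GFP cells (1000/well, DMEM with 1% FBS) received compound, then TGF-beta at 500 pg/mL final, and were incubated 18 hours at 37 degrees C. Viability was read by CellTiter-Glo luminescence. Media-only wells were set as complete cell-killing and DMSO as no toxicity.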
# S2 tox: Viability Counterscreen for Primary qHTS for Inhibitors of ATXN expression; S2 cells (HEK-293 line with an ATXN2-luciferase reporter) viability, CellTiter-Fluor protease fluorescence, 24 h; Potency, µM (titrated, usually from 56.7 µM), most hits filed as cytotoxic; 0.49% of 400,000 active; also: nearly all actives have a fitted effect of over 40% in size
# TGFb CAGA inh: qHTS for Inhibitors of TGF-b: Confirmation of Cherry Picks; HepG2 CAGA-GFP TGF-b reporter, GFP fluorescence, 18 h; cells stimulated with TGF-beta, 500 pg/mL; shares compounds with TGFb SMAD3 inh; AID 720534, 2013; 63% of 1,600 active; Potency, µM (series often up to 46.1 µM), for inactives: at the top dose activity, negative = inhibition, actives largely listed as inhibitors; also: % is scaled to controls: 0 for no effect and ±100 for the full control effect; nearly all actives have a fitted effect of over 65% in size
# HepG2 tox-2: qHTS for Inhibitors of TGF-b: Cytotox Counterscreen for Cherry Picks. shares compounds with TGFb SMAD3 inh. HepG2 CAGA-GFP viability, ATP luminescence, 18 h; cells stimulated with TGF-beta, 500 pg/mL. Potency, µM (series often up to 46.1 µM), inactives show at the highest dose activity, negative = cytotoxicity, most hits filed as inhibitors. 27% of 1,600 active. AID 720535, 2013; also: % is scaled to controls: 0 for no effect and ±100 for the full control effect; nearly all actives have a fitted effect of over 70% in size
# TGFb CCL64 inh: qHTS for Inhibitors of TGF-b: CCL64 Cells Orthogonal Assay for Cherry Picks | shares compounds with TGFb SMAD3 inh | CCL64 CAGA-GFP reporter, TGF-b stimulated, GFP fluorescence, 18 h | Potency, µM (titrated, usually from 46.1 µM), for inactives: at the top dose activity, negative = inhibition, hits mostly inhibitors | 41% of 1,600 active; also: nearly all actives have a fitted effect of over 65% in size
# TGFb COP inh: qHTS for Inhibitors of TGF-b: Hit Validation in HepG2 Cells using COP promoter. Potency, µM (top dose mostly 46.1 µM), for inactives: top-dose activity, negative = inhibition, most hits filed as inhibitors. AID 720537, 2013. HepG2 COP-GFP TGF-b reporter, GFP fluorescence, 18 h; cells stimulated by added recombinant TGF-beta. 3% of 1,600 active. shares compounds with TGFb SMAD3 inh; also: nearly all actives have a fitted effect of over 70% in size
# Active calls of the source: *; i = inactive; ? = inconclusive; / = not tested or not shown; [ ] = another dose, or the depositor's remark. Calls follow the shape of the dose curve; as a rule, active = well fitted curve in the direction sought with a large enough effect; inconclusive = small, poorly fitted or top-dose-only effect, or another doubt; inactive = no such curve, though single readings can be large; an effect the other way counts as inactive or inconclusive. Potency is read from the fitted curve at half-maximal effect.
SMILES,HT1080 IDH1KD tx,ATXN2 expr inh,HT1080-NT tox,TGFb SMAD3 inh,HepG2 tox-1,S2 tox,TGFb CAGA inh,HepG2 tox-2,TGFb CCL64 inh,TGFb COP inh
Cc1cccc(-c2nnc(SCCC(=O)N3CCOCC3)o2)c1,1.3%,-20.0%,-0.4%,0.1%,2.9%,i,/,/,/,/
COc1ccc(CNc2ncnc3nc[nH]c23)cc1,-4.7%,/,1.2%,7.7%,-5.3%,/,/,/,/,/
O=[N+]([O-])c1cccc(NC(=S)Nc2nc(-c3ccccc3Cl)cs2)c1,18.4µM*,-36.2%,?,3.55µM*,-28.1%,?,3.66µM*,6.51µM*,6.51µM*,46.9%
COc1ccc(OC)c(CC2C(=O)Nc3ccc(Br)cc32)c1 (stereo unspecified),/,/,/,?,-52.6%,/,/,/,/,/
Cc1ccc2c(CC(=O)OCc3cc(=O)n4c(n3)sc3ccccc34)coc2c1,7.3%,1.4%,8.1%,0.0%,5.7%,i,/,/,/,/
CC(C)C[C@@H](CN1CCCC1CN1C(=S)NC[C@@H]1Cc1ccc(O)cc1)N1C[C@H](Cc2ccc(O)cc2)N(CC2CCCCCC2)C1=S (stereo partly specified),?,?,23.1µM*,5.62µM*,-110.6%,28.2µM*,20.6µM*,?,13µM*,?
Cc1ccc(CC(=O)Nc2ncc([N+](=O)[O-])s2)cc1,-4.8%,/,-10.0%,-16.3%,-13.1%,?,/,/,/,/
C#CCOc1c(Cl)cc(/C=N/NC(N)=S)cc1OCC,3.0%,-18.7%,3.6%,0.0%,15.8%,i,/,/,/,/
Nc1ccc(S(=O)(=O)N2CCc3ccccc32)cc1,-15.4%,-14.4%,-4.0%,18.9%,-0.8%,i,/,/,/,/
CC(=O)Nc1ccc(S(=O)(=O)N2CCN(CC(O)COc3ccc4ccccc4c3)CC2)cc1 (stereo unspecified),?,?,0.708µM*,?,-18.0%,?,25.9µM*,-29.2%,-2.5%,6.7%
CCOC(=O)c1ccc(-n2[nH]c(-c3ccccc3)cc2=O)cc1,?,?,?,?,10µM*,i,16.4µM*,?,?,45.2%
Cc1ccc(OCc2nc(-c3ccc(C(=O)N4CCN(c5ccc(Cl)cc5)CC4)cc3)oc2C)cc1,/,-3.1%,/,?,-8.9%,i,/,/,/,/
COC(=O)CC1Oc2ccc(Cl)cc2-n2cc(-c3ccc(C)cc3)nc21 (stereo unspecified),/,-2.2%,/,-7.7%,-10.2%,i,/,/,/,/
Cc1ccc(SC2=C(N(C)C)C(=O)c3ccccc3C2=O)cc1,?,?,?,10µM*,-49.7%,?,?,-21.1%,20.6µM*,43.1%
O=C(O)CCC(=O)N1CCN(Cc2ccc3c(c2)OCO3)CC1,11.5%,3.9%,12.8%,14.7%,-4.5%,i,/,/,/,/
CCc1cccc(C)c1NC(=O)COCc1cc(-c2ccc3c(c2)OCO3)on1,/,/,/,-22.4%,-41.9%,/,/,/,/,/
COc1cccc(CNC(=O)c2ccc(NC(=O)N3CC(C)Sc4ccccc43)cc2)c1 (stereo unspecified),/,-11.6%,/,?,0.0%,i,/,/,/,/
Cc1[nH]c2ccccc2c1C(c1ccccn1)N1CCCC1 (stereo unspecified),6.0%,34.8%,7.8%,-22.9%,-16.9%,i,/,/,/,/
O=C(CSc1nnc2[nH]c(=O)cc(-c3ccccc3)n12)Nc1cc(C(F)(F)F)ccc1Cl,/,/,/,0.1%,2.3%,/,/,/,/,/
CCCC(=O)NC(=S)Nc1cccc(Cl)c1N1CCCCC1,10µM*,?,5.01µM*,7.94µM*,-87.4%,?,14.6µM*,?,?,51.1%
CCC1CN(CCNC(=O)c2scc3c2OCCO3)Cc2cc(OC)ccc2O1 (stereo unspecified),/,/,/,/,/,i,/,/,/,/
CCOC(=O)c1cnc2ccc(C)cc2c1Sc1ccc(F)cc1,?,15.8%,?,?,-27.6%,i,/,/,/,/
O=C1CC(C(=O)N2CCCC(c3nc(-c4ccncc4)ncc3-c3ccccc3)C2)C2(CCCCC2)O1 (stereo unspecified),/,/,/,/,/,i,/,/,/,/
Cc1cccc(CN2C(=O)NC(c3ccccc3)(c3ccccc3)C2=O)c1,?,?,?,22.4µM*,-26.4%,i,?,?,?,59.5%
CC(C(=O)N1CCc2ccccc21)N1CCN(c2cccc(C(F)(F)F)c2)CC1 (stereo unspecified),-19.5%,-17.1%,?,7.08µM*,-39.4%,i,?,3.3%,?,-9.4%
COc1ccc([C@H]2CC(=O)C=C(c3ccc(Cl)c(C(F)(F)F)c3)C2)cc1,-3.8%,-2.0%,11.9%,8.91µM*,-37.0%,i,?,?,?,13.6%
O=C(Nc1ccc(Cl)cc1)N(Cc1nc2ccccc2c(=O)[nH]1)Cc1cccs1,-18.4%,-19.9%,-11.6%,10µM*,7.6%,?,20.6µM*,?,?,38.5%
